Test results reported in ChEMBL document CHEMBL3988442, “University of Dundee, Small-Polar-MMV Screening Library” (2021).

biological target: Sialic acid-binding Ig-like lectin 9 (Homo sapiens) (UniProt Q9Y336); experiment: Hs-Siglec9 ALPHAscreen SOP 20170721; set-up: scale not given: direction of the effect not stated beside the values; details: 10 µM
Sequence (Q9Y336 whole entry): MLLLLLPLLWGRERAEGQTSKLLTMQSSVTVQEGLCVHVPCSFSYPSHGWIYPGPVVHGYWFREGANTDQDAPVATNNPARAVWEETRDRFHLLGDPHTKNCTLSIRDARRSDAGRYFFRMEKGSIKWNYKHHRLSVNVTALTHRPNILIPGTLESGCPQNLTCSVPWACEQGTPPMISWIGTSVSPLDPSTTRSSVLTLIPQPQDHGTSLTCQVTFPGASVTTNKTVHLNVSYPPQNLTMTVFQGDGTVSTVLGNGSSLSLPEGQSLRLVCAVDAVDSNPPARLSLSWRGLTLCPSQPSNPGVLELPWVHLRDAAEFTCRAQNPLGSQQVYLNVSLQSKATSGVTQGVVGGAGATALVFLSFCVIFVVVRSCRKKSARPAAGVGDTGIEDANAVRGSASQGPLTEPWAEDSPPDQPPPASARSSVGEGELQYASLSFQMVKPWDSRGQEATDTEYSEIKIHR

SMILES | Percent Effect [%]
N#CC1(C(=O)N2CCN(Cc3ccon3)CC2)CCC1 | 6.56
Cc1ccc2c(c1)c(CNC(=O)C1CC(=O)N(C3CCCC3)C1)nn2C (stereo not given) | 6.8
CCOc1cc(C)nc(N2CCN(Cc3nccn3C)CC2)n1 | 13.8
CCN(CC)C(=O)CCNC(=O)N1CCC(c2ccccc2)C1 (stereo not given) | 1.13
CCN1CCOC(CNCc2ccccc2OCC(=O)N(C)C)C1 (stereo not given) | 0.0919
CC(NCc1ccc(Cl)o1)c1nnc2n1CCCC2 (stereo not given) | 2.02
Cc1ccc(NC(=O)Cn2cc(I)cn2)cc1 | 3.22
CC(C)c1nnc2n1CCN(C(=O)CN1Cc3ccccc3C1=O)C2 | 2.22
O=C(c1ccc(Cl)c(Cl)c1)N1CCCC(n2cncn2)C1 (stereo not given) | 0.213
O=C1COc2cc(C(=O)NS(=O)(=O)c3ccccc3F)ccc2N1 | -9.82
CN(C)[C@@H]1CCN(c2ncccn2)[C@H]1Cc1ccncc1 | 0.217
O=C([C@H]1CCCO1)N1CCc2ncnc(NC3CC3)c2CC1 | -2.06
c1ccc(-c2nnc(CNCCn3cccn3)o2)cc1 | -1.76
CC(C)c1nc2c(n1C)CCN(Cc1nc(-c3cccs3)no1)C2 | 3.18
COCCN1CC[C@@H]2OC[C@H](C(=O)NCc3cccs3)C[C@@H]2C1 | -15.8
O=C(NCc1ccc(F)cc1)N1CCC(C2OCCO2)CC1 | 6.03
CN(Cc1nnc(C2CC2)n1C)C1CCN(Cc2ccc(F)cc2)C1 (stereo not given) | 2.26
CN(C(=O)c1cccc2[nH]ncc12)C1CCN(c2ccccn2)CC1 | -5.52
Cc1nnc(N2CCC(CN(C)C(C)C)CC2)c(C#N)c1C | -13.1
Cc1cc(-c2nnc(SCC(=O)O)n2C(C)c2ccccc2)nn1C (stereo not given) | 18.6

SMILES | Percent Effect [%]
CC(C)OCc1ncn2c1CN(Cc1ccc(F)cc1)CCC2 | 2.94
Fc1cnc(N2C[C@H]3CCC[C@@]3(COc3ccccn3)C2)nc1 | 4.78
CCS(=O)(=O)N1CCC2(CCCN(Cc3cc(OC)ccc3F)C2)C1 (stereo not given) | -4.29
COC(=O)c1ccc(C(=O)NS(=O)(=O)c2cncc(Br)c2)cc1 | 3.83
COc1c(CNC(c2nccn2C)C(C)C)c(C)nn1C (stereo not given) | 13.8
CC(C)c1nc(CN(C)CC2CCN(CCO)CC2)no1 | 0.371
c1ccc2c(N3CCCC3Cn3cccn3)ncnc2c1 (stereo not given) | 6.84
CCOc1ccc(N2CCCN=C2NC(=O)c2ccccc2C)cc1 | 4.38
Cc1csc(N2CCN(C(=O)CCc3ccccn3)CC2)n1 | 7.95
COc1ccc(Cc2nnc(SC)o2)cc1OC | 1.57
Cn1ncc2c(NCCOc3ccc(F)cc3)nc(C3CCCC3)nc21 | 7.22
COCC1c2c(cnn2C)CCN1Cc1ccoc1 (stereo not given) | 2.05
CC(=O)Nc1nc(CN2CCCCC2Cn2cccn2)cs1 (stereo not given) | -1.3
O=C(NCC1CC1)c1nc(COc2ccc3c(c2)OCO3)no1 | -3.59
Cc1nccc(-c2cccc(NCC(=O)N3CCNC3=O)c2)n1 | 0.813
Cc1ccc(CN2CC3(CCN(C(=O)c4cscn4)C3)C2)s1 | 11.8
CCCc1nc(CN2CCOC(Cn3cncn3)C2)no1 (stereo not given) | -4.75
Cc1nn(C)c(C)c1CNC1CCOc2ccccc21 (stereo not given) | -3.92
Cc1noc2nc(C3CCN(Cc4cccnc4)CC3)cc(C(F)F)c12 | 1.16
COc1cc(OC)c(C2Nc3cc(Cl)ccc3C3=NCCN32)cc1OC (stereo not given) | 2.92

tested on: Trypanosoma cruzi; experiment: Trypanosoma cruzi phosphomannomutase and mannose-1-phosphate guanylyltransferase assay; format: functional; set-up: scale not given: direction of the effect not stated beside the values; details: 10 µM

SMILES | Percent Effect [%]
N#CC1(C(=O)N2CCN(Cc3ccon3)CC2)CCC1 | -7.84
Cc1ccc2c(c1)c(CNC(=O)C1CC(=O)N(C3CCCC3)C1)nn2C (stereo not given) | -7.34
CCOc1cc(C)nc(N2CCN(Cc3nccn3C)CC2)n1 | 0.875
CCN(CC)C(=O)CCNC(=O)N1CCC(c2ccccc2)C1 (stereo not given) | 0.772
CCN1CCOC(CNCc2ccccc2OCC(=O)N(C)C)C1 (stereo not given) | 8.31
CC(NCc1ccc(Cl)o1)c1nnc2n1CCCC2 (stereo not given) | 0.195
Cc1ccc(NC(=O)Cn2cc(I)cn2)cc1 | -2.82
CC(C)c1nnc2n1CCN(C(=O)CN1Cc3ccccc3C1=O)C2 | 6.2
O=C(c1ccc(Cl)c(Cl)c1)N1CCCC(n2cncn2)C1 (stereo not given) | -2.14
O=C1COc2cc(C(=O)NS(=O)(=O)c3ccccc3F)ccc2N1 | -3.46
CN(C)[C@@H]1CCN(c2ncccn2)[C@H]1Cc1ccncc1 | 5.01
O=C([C@H]1CCCO1)N1CCc2ncnc(NC3CC3)c2CC1 | -5.47
c1ccc(-c2nnc(CNCCn3cccn3)o2)cc1 | 1.79
CC(C)c1nc2c(n1C)CCN(Cc1nc(-c3cccs3)no1)C2 | 1.21
COCCN1CC[C@@H]2OC[C@H](C(=O)NCc3cccs3)C[C@@H]2C1 | -3.23
O=C(NCc1ccc(F)cc1)N1CCC(C2OCCO2)CC1 | -1.66
CN(Cc1nnc(C2CC2)n1C)C1CCN(Cc2ccc(F)cc2)C1 (stereo not given) | 0.283
CN(C(=O)c1cccc2[nH]ncc12)C1CCN(c2ccccn2)CC1 | -4.6
Cc1nnc(N2CCC(CN(C)C(C)C)CC2)c(C#N)c1C | 9.89
Cc1cc(-c2nnc(SCC(=O)O)n2C(C)c2ccccc2)nn1C (stereo not given) | 6.32

SMILES | Percent Effect [%]
CC(C)OCc1ncn2c1CN(Cc1ccc(F)cc1)CCC2 | -4.79
Fc1cnc(N2C[C@H]3CCC[C@@]3(COc3ccccn3)C2)nc1 | -3.93
CCS(=O)(=O)N1CCC2(CCCN(Cc3cc(OC)ccc3F)C2)C1 (stereo not given) | -2.23
COC(=O)c1ccc(C(=O)NS(=O)(=O)c2cncc(Br)c2)cc1 | -2.9
COc1c(CNC(c2nccn2C)C(C)C)c(C)nn1C (stereo not given) | -2.07
CC(C)c1nc(CN(C)CC2CCN(CCO)CC2)no1 | -1.35
c1ccc2c(N3CCCC3Cn3cccn3)ncnc2c1 (stereo not given) | 2.88
CCOc1ccc(N2CCCN=C2NC(=O)c2ccccc2C)cc1 | -0.0983
Cc1csc(N2CCN(C(=O)CCc3ccccn3)CC2)n1 | 3.87
COc1ccc(Cc2nnc(SC)o2)cc1OC | 6.72
Cn1ncc2c(NCCOc3ccc(F)cc3)nc(C3CCCC3)nc21 | 9.79
COCC1c2c(cnn2C)CCN1Cc1ccoc1 (stereo not given) | -1.95
CC(=O)Nc1nc(CN2CCCCC2Cn2cccn2)cs1 (stereo not given) | -0.0974
O=C(NCC1CC1)c1nc(COc2ccc3c(c2)OCO3)no1 | -7.07
Cc1nccc(-c2cccc(NCC(=O)N3CCNC3=O)c2)n1 | 6.82
Cc1ccc(CN2CC3(CCN(C(=O)c4cscn4)C3)C2)s1 | -2.98
CCCc1nc(CN2CCOC(Cn3cncn3)C2)no1 (stereo not given) | -1.74
Cc1nn(C)c(C)c1CNC1CCOc2ccccc21 (stereo not given) | -4.01
Cc1noc2nc(C3CCN(Cc4cccnc4)CC3)cc(C(F)F)c12 | -6.32
COc1cc(OC)c(C2Nc3cc(Cl)ccc3C3=NCCN32)cc1OC (stereo not given) | 6.89
